The test system of one experiment is CRL-7250. The experiment in a line: Cytotoxic Profiling of Annotated Libraries Using Quantitative High-Throughput Screening (AID 1296008). For max response: % is set by controls: 0 for no effect and ±100 for the full control effect. Note: nearly all actives have a fitted effect of over 60% in size. Note: potency is the fitted concentration of half-maximal effect. Particulars: Five cell lines viability, CellTiter-Glo ATP luminescence, 48-72 h; max response: hits give low values. In outline:
(§1)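 Cells exposed to compounds for 48 or 72 hr at 37 degrees Celsius. Viability read as ATP-coupled luminescence with CellTiter-Glo after 10 min at room temperature.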
Background: ATP-based viability assays read luminescence as a measure of living cells.

For another experiment, the system named is HEK293. Described as above. Particulars: Five cell lines viability, CellTiter-Glo ATP luminescence, 48-72 h; max response: hits give low values. The procedure, abridged:
as §1

For experiment [1], the system named is HaCat. The experiment is described as above. To be noted: Five cell lines viability, CellTiter-Glo ATP luminescence, 48-72 h; max response: hits give low values. The procedure, abridged:
as §1

In the next experiment the test system is KB-3-1. The description is as above. Particulars: Five cell lines viability, CellTiter-Glo ATP luminescence, 48-72 h; max response: hits give low values. The procedure, abridged:
as §1

Experiment [2] has as its system NIH3T3. The description is as above. To be noted: Five cell lines viability, CellTiter-Glo ATP luminescence, 48-72 h; max response: hits give low values. In outline:
as §1

The subject of experiment [3] is HACAT. The experiment in a line: qHTS assay to identify novel small-molecules to repurpose for Merkel cell carcinoma treatment (AID 1296009). Note: nearly all actives have a fitted effect of over 60% in size. To be noted: MCC and control cell lines, CellTiter-Glo viability, 72 h; at 44.8 µM (top of the series) unless noted. The procedure, abridged: (§2)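 Cells were treated for 72 hr at 37 degree celsius with compounds in 8- or 11-point dose response. Viability was read by CellTiter-Glo luminescence, normalized to no-cell (cytotoxicity) and DMSO controls.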

The subject of the next experiment is MCC-13. The experiment is described as above. To be noted: MCC and control cell lines, CellTiter-Glo viability, 72 h; series mostly up to 46 µM. In outline:
as §2

For another experiment, the system named is MCC-26. Described as above. To be noted: MCC and control cell lines, CellTiter-Glo viability, 72 h; series mostly up to 46 µM. In outline:
as §2

For another experiment, the system named is MKL-1. Described as above. Particulars: MCC and control cell lines, CellTiter-Glo viability, 72 h; series mostly up to 46 µM. The procedure, abridged:
as §2

The test system of another experiment is MKL-2. The experiment is described as above. To be noted: MCC and control cell lines, CellTiter-Glo viability, 72 h; series mostly up to 46 µM. The procedure, abridged: as §2
For another experiment, the system named is UISO. Described as above. Particulars: MCC and control cell lines, CellTiter-Glo viability, 72 h; series mostly up to 46 µM. The procedure, abridged: as §2
The subject of a further experiment is WaGa. Described as above. Particulars: MCC and control cell lines, CellTiter-Glo viability, 72 h; series mostly up to 46 µM. In outline: as §2
The subject of another experiment is TAB113. The experiment in a line: qHTS profiling for inhibitors of Plasmodium falciparum proliferation (AID 504749).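 Note: 0% = DMSO vehicle and full inhibition = artemisinin control; nearly all actives have a fitted effect of over 60% in size.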 Particulars: P. falciparum in erythrocytes, SYBR Green DNA, 72 h; series mostly up to 28.7 µM. The procedure, abridged: (§3)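 P. falciparum-infected erythrocytes (0.3% parasitemia, 2.5% hematocrit) incubated with compound 72 h at 37 C, 5% CO2. Parasite DNA detected by SYBR Green after lysis, overnight at room temperature; normalised to 0.29 uM artemisinin and DMSO.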
A general note: qHTS replaces the single test concentration by a dilution series.

The next experiment deals with TAB165. The experiment is described as above. To be noted: P. falciparum in erythrocytes, SYBR Green DNA, 72 h; series mostly up to 28.7 µM. In outline:
as §3

The next experiment has as its system W2. Described as above. Particulars: P. falciparum in erythrocytes, SYBR Green DNA, 72 h; series mostly up to 28.7 µM. In outline: as §3
In another experiment the test system is HEK293T. As to the kind of experiment: qHTS assay to identify novel small-molecules to repurpose for Merkel cell carcinoma treatment (AID 1296009). Note: nearly all actives have a fitted effect of over 60% in size. To be noted: MCC and control cell lines, CellTiter-Glo viability, 72 h; at 44.8 µM (top of the series). The procedure, abridged: as §2
Experiment [4] concerns NIH3T3. The description is as above. Particulars: MCC and control cell lines, CellTiter-Glo viability, 72 h; at 44.8 µM (top of the series) unless noted. The procedure, abridged: as §2
For another experiment, the system named is C33A. The experiment in a line: Primary qHTS to identify gynecologic anti-cancer compounds using libraries of approved drugs and bioactive compounds (AID 1345084). Note: nearly all actives have a fitted effect of over 55% in size. Note: potency is the fitted concentration of half-maximal effect. To be noted: Gynecologic cancer cell panel viability, ATPlite luminescence, 48 h; series mostly up to 57.5 µM. In outline: (§4)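 Five-point cytotoxicity, 48 h drug exposure at 37 C, 5% CO2, on cells seeded 16 h beforehand. ATP content read by ATPlite luminescence.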

For another experiment, the system named is CAOV3. Described as above. To be noted: Gynecologic cancer cell panel viability, ATPlite luminescence, 48 h; series mostly up to 57.5 µM. In outline: as §4
Another experiment relates to CASKI. The experiment is described as above. Particulars: Gynecologic cancer cell panel viability, ATPlite luminescence, 48 h; series mostly up to 57.5 µM. The procedure, abridged:
as §4

Each structure is given as a SMILES string. Several values for one entry are separate records, joined by “and”; a condition that tells them apart may be missing. Equal entries are not always repeated. Records with an inconclusive call do not appear. Values without a mark were called inactive. Activity calls are given as the source filed them. Calls come from the whole dose curve; as a rule, active = well fitted curve in the direction sought with a large enough effect; inconclusive = small, poorly fitted or top-dose-only effect, or another doubt; inactive = no such curve, though single readings can be large; an effect the other way counts as inactive or inconclusive.

In the case of `O=C(Nc1c(Cl)cncc1Cl)c1ccc(OC(F)F)c(OCC2CC2)c1`, the max response was -6.52% in the experiment on CRL-7250, 0.493% in the experiment on HEK293 and -4.15% in the experiment with NIH3T3 [2]. The compound was called inactive in the experiment on HaCat [1], with KB-3-1 and with HACAT [3]. Moreover, the Potency result in the experiment on MCC-13, in the experiment with MCC-26, with MKL-1, in the experiment with MKL-2, in the experiment with UISO and with WaGa was “inactive” each time.
As for `CC(C(=O)O)c1ccc(-c2ccccc2)c(F)c1` (centres undefined), the max response is 2.91% with CRL-7250; 1.61% in the experiment on HEK293; -1.08% and -0.207% in the experiment with KB-3-1; -0.252% in the experiment with NIH3T3 [2]. The outcome in the experiment on HaCat [1] and with HACAT [3] was inactive. The Potency result in the experiment on MCC-13, in the experiment on MKL-1, in the experiment with MKL-2, in the experiment on UISO and in the experiment with WaGa was “inactive” each time.
Turning to `NC(N)=Nc1nc(CSCC/C(N)=N/S(N)(=O)=O)cs1`, the Potency result in the experiment on TAB113, with TAB165, with W2, in the experiment on MCC-13, in the experiment on MCC-26 and in the experiment with MKL-1 was “inactive” each time. For the same compound, the Potency result in the experiment on MKL-2, in the experiment on UISO, with WaGa, in the experiment on C33A, in the experiment with CAOV3 and in the experiment with CASKI was “inactive” throughout. Also, the max response in the experiment with CRL-7250 was -7.89%; with KB-3-1, 30.2%. The call with HEK293, in the experiment on HaCat [1], in the experiment on NIH3T3 [2], in the experiment with HACAT [3], in the experiment with HEK293T and with NIH3T3 [4] was inactive.
Take `CC(=Cc1ccccc1)C=C1SC(=S)N(CC(=O)O)C1=O`: the max response with CRL-7250 was -0.535%; with HEK293, -4.91%; in the experiment with KB-3-1, -2.93%. Further, the call in the experiment on HaCat [1], in the experiment on NIH3T3 [2], in the experiment with HACAT [3] and in the experiment with NIH3T3 [4] was inactive. Besides, the Potency result in the experiment with MCC-13, with MCC-26, in the experiment on MKL-1, with MKL-2, with UISO and in the experiment with WaGa was “inactive” throughout.
With `COCCOc1nc(-c2ccc(Cl)c(Cl)c2)n(-c2ccc(NC(=O)CCl)cc2)n1`, the Potency in the experiment on CRL-7250 was 6.62 µM (active); in the experiment with HEK293, 3.72 µM (active) and 4.61 µM (active); in the experiment on KB-3-1, 18.7 µM (active); in the experiment on NIH3T3 [2] it was 4.11 µM (active); with C33A, 20 µM (active); with CAOV3, 28.2 µM (active). Besides, the call in the experiment with HaCat [1] and with HACAT [3] was inactive. The Potency entry with MCC-13, with MCC-26 and with MKL-1 was “inactive” in each case.
For `CC(C)(C)COc1ccc(-n2cc(C(=O)O)cn2)cc1C#N`, the compound was called inactive in the experiment with CRL-7250, in the experiment on HaCat [1] and with HACAT [3]. For the same compound, the max response with HEK293 is 3.28%; with KB-3-1, 7.58%; with NIH3T3 [2], 3.94%. Moreover, the Potency entry in the experiment with MCC-13, in the experiment with MCC-26, in the experiment with MKL-1, with MKL-2, in the experiment on UISO and with WaGa was “inactive” each time.
For `CC=C(C)C(=O)O[C@H]1C(C)=C[C@]23C(=O)[C@@H](C=C(CO)[C@@H](O)[C@]12O)[C@H]1[C@@H](C[C@H]3C)C1(C)C`, the max response with CRL-7250 is 2.46%; in the experiment with KB-3-1, -20.1%; in the experiment on NIH3T3 [2], -20.8%. For the same compound, in the experiment with HEK293, the Potency was 26.4 µM (active). The compound was classed as inactive in the experiment with HaCat [1] and in the experiment on HACAT [3]. Moreover, the Potency result in the experiment with MCC-13, in the experiment on MKL-1, in the experiment on MKL-2 and in the experiment with WaGa was “inactive” each time.

The values are drawn from PubChem BioAssay (NCATS).
